# Test results taken from the supplement of paper PMC10037445.
# The full ranking holds about 2,900 compounds; the median of “NF-kB SEAP reporter activity, fold change vs agonist alone” is about 0.99, and the highest 2% start at about 2.6. The sample as a whole holds a higher share of the highest values than the screen did.
# Assays:
# RAW-Dual [1] = assay: NF-kB SEAP reporter activity, fold change vs agonist alone; cytotoxicity flag (confluency mask): cytotoxic (confluency <70% of control); higher = enhanced NF-kB activity
# In short: (§1)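 RAW-Dual macrophages (50,000 cells/well in DMEM, 384-well plates) received 50 nL of library stock by pin tool, then a PRR agonist 1 h later, and were kept at 37 °C, 5% CO2. After 20 hours, supernatant was read for IRF by QuantiLuc luminescence and for NF-κB by QuantiBlue absorbance at 620 nm. Reporter activity is fold change over agonist-alone wells. Cytotoxic wells had IncuCyte confluency below 70% of agonist controls in both mask sets.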
# RAW-Dual [2] = assay: NF-kB SEAP reporter activity, fold change vs agonist alone; higher = enhanced NF-kB activity
# In short: as §1
# RAW-Dual [3] = assay: NF-kB SEAP reporter activity, fold change vs agonist alone; cytotoxicity flag (confluency mask): not cytotoxic; higher = enhanced NF-kB activity
# In short: as §1
# [4] = agonist: ODN 1826 (TLR9) 0.5 ug/mL
# [5] = agonist: Pam2CSK4 (TLR2/6) 0.1 ug/mL
# [6] = agonist: Pam3CSK4 (TLR2/1) 0.1 ug/mL
# [7] = library stock concentration (final ~1000-fold dilution): 10 mM, cytotoxicity flag (confluency mask): not cytotoxic, agonist: Imiquimod (TLR7) […]
# [8] = library stock concentration (final ~1000-fold dilution): 10 mM, cytotoxicity flag (confluency mask): not cytotoxic, agonist: MPLA (TLR4) […]
# [9] = library stock concentration (final ~1000-fold dilution): 10 mM, cytotoxicity flag (confluency mask): cytotoxic (confluency <70% of control), agonist: Imiquimod (TLR7) […]
# [10] = library stock concentration (final ~1000-fold dilution): 10 mM, cytotoxicity flag (confluency mask): cytotoxic (confluency <70% of control), agonist: MPLA (TLR4) […]
smiles,measurement,setting,value
C#Cc1cccc(Nc2ncnc3cc(OC)c(OCCCCCCC(=O)NO)cc23)c1 (library stock concentration (final ~1000-fold dilution): 10 mM),NF-kB SEAP reporter activity,RAW-Dual [1]; agonist: LPS (TLR4) 0.1 ug/mL,7.09
same,NF-kB SEAP reporter activity,RAW-Dual [1]; [4],1.67
same,NF-kB SEAP reporter activity,RAW-Dual [1]; [5],0.682
same,NF-kB SEAP reporter activity,RAW-Dual [1]; [6],1.41
COc1cc2ncnc(Nc3cc(Br)c(O)c(Br)c3)c2cc1OC,NF-kB SEAP reporter activity,RAW-Dual [2]; [7],0.787
same,NF-kB SEAP reporter activity,RAW-Dual [2]; [8],1.53
C#Cc1cccc(Nc2ncnc3cc(OCCOC)c(OCCOC)cc23)c1.Cl (library stock concentration (final ~1000-fold dilution): 2 mM),NF-kB SEAP reporter activity,RAW-Dual [3]; agonist: LPS (TLR4) 0.1 ug/mL,2.26
same,NF-kB SEAP reporter activity,RAW-Dual [3]; [4],0.972
same,NF-kB SEAP reporter activity,RAW-Dual [3]; [5],0.853
same,NF-kB SEAP reporter activity,RAW-Dual [3]; [6],1.1
C#Cc1cccc(Nc2ncnc3cc4c(cc23)OCCOCCOCCO4)c1,NF-kB SEAP reporter activity,RAW-Dual [2]; [7],1.06
same,NF-kB SEAP reporter activity,RAW-Dual [2]; [8],1.53
C#Cc1cccc(Nc2ncnc3cc(OCCOC)c(OCCOC)cc23)c1 (library stock concentration (final ~1000-fold dilution): 10 mM),NF-kB SEAP reporter activity,RAW-Dual [3]; agonist: LPS (TLR4) 0.1 ug/mL,4.68
same,NF-kB SEAP reporter activity,RAW-Dual [3]; [4],1.33
same,NF-kB SEAP reporter activity,RAW-Dual [3]; [5],0.887
same,NF-kB SEAP reporter activity,RAW-Dual [3]; [6],0.935
COc1cc2ncnc(Nc3ccc(O)cc3)c2cc1OC (library stock concentration (final ~1000-fold dilution): 10 mM),NF-kB SEAP reporter activity,RAW-Dual [3]; agonist: LPS (TLR4) 0.1 ug/mL,0.948
same,NF-kB SEAP reporter activity,RAW-Dual [3]; [4],0.826
same,NF-kB SEAP reporter activity,RAW-Dual [3]; [5],0.971
same,NF-kB SEAP reporter activity,RAW-Dual [3]; [6],0.867
C#Cc1cccc(Nc2ncnc3cc(OC)c(NC(=O)N4CC5CCN(C)C5C4)cc23)c1 (stereo not drawn),NF-kB SEAP reporter activity,RAW-Dual [2]; [7],1.09
same,NF-kB SEAP reporter activity,RAW-Dual [2]; [8],1.4
C#Cc1cccc(Nc2ncnc3cc(OC)c(OCCCCCCC(=O)NO)cc23)c1,NF-kB SEAP reporter activity,RAW-Dual [2]; [9],1.4
same,NF-kB SEAP reporter activity,RAW-Dual [2]; [10],1.87
COc1cc2ncnc(Nc3ccc(O)cc3)c2cc1OC,NF-kB SEAP reporter activity,RAW-Dual [2]; [7],1.05
same,NF-kB SEAP reporter activity,RAW-Dual [2]; [8],1.16
C#Cc1cccc(Nc2ncnc3cc(OCCOC)c(OCCO)cc23)c1.Cl (library stock concentration (final ~1000-fold dilution): 10 mM),NF-kB SEAP reporter activity,RAW-Dual [3]; agonist: LPS (TLR4) 0.1 ug/mL,4.71
same,NF-kB SEAP reporter activity,RAW-Dual [3]; [4],1.41
same,NF-kB SEAP reporter activity,RAW-Dual [3]; [5],1.02
same,NF-kB SEAP reporter activity,RAW-Dual [3]; [6],1.87
COc1cc2ncnc(Nc3ccc(F)c(Cl)c3)c2cc1NC(=O)/C=C/CN1CCCCC1,NF-kB SEAP reporter activity,RAW-Dual [2]; [9],2.28
same,NF-kB SEAP reporter activity,RAW-Dual [2]; [10],1.52
COc1cc2ncnc(Nc3cccc(Cl)c3)c2cc1OC,NF-kB SEAP reporter activity,RAW-Dual [2]; [9],1.58
same,NF-kB SEAP reporter activity,RAW-Dual [2]; [10],1.42
C#Cc1cccc(Nc2ncnc3cc4c(cc23)OCCOCCOCCO4)c1 (library stock concentration (final ~1000-fold dilution): 10 mM),NF-kB SEAP reporter activity,RAW-Dual [3]; agonist: LPS (TLR4) 0.1 ug/mL,1.8
same,NF-kB SEAP reporter activity,RAW-Dual [3]; [4],0.972
same,NF-kB SEAP reporter activity,RAW-Dual [3]; [5],1.16
same,NF-kB SEAP reporter activity,RAW-Dual [3]; [6],1.44
C#Cc1cccc(Nc2ncnc3cc(OCCOC)c(OCCO)cc23)c1.Cl,NF-kB SEAP reporter activity,RAW-Dual [2]; [7],1.81
same,NF-kB SEAP reporter activity,RAW-Dual [2]; [8],2.51
COc1cc2ncnc(Nc3cc(Br)c(O)c(Br)c3)c2cc1OC (library stock concentration (final ~1000-fold dilution): 10 mM),NF-kB SEAP reporter activity,RAW-Dual [3]; agonist: LPS (TLR4) 0.1 ug/mL,2.14
same,NF-kB SEAP reporter activity,RAW-Dual [3]; [4],0.951
same,NF-kB SEAP reporter activity,RAW-Dual [3]; [5],0.984
same,NF-kB SEAP reporter activity,RAW-Dual [3]; [6],0.757
COc1cc2ncnc(Nc3cccc(Cl)c3F)c2cc1OC(=O)N1CCN(C)CC1C (stereo not drawn) (library stock concentration (final ~1000-fold dilution): 10 mM),NF-kB SEAP reporter activity,RAW-Dual [3]; agonist: LPS (TLR4) 0.1 ug/mL,1.19
same,NF-kB SEAP reporter activity,RAW-Dual [3]; [4],0.84
same,NF-kB SEAP reporter activity,RAW-Dual [3]; [5],1.19
same,NF-kB SEAP reporter activity,RAW-Dual [3]; [6],1.1
COc1cc2ncnc(Nc3ccc(F)c(Cl)c3)c2cc1NC(=O)/C=C/CN1CCCCC1 (library stock concentration (final ~1000-fold dilution): 10 mM),NF-kB SEAP reporter activity,RAW-Dual [1]; agonist: LPS (TLR4) 0.1 ug/mL,0.266
same,NF-kB SEAP reporter activity,RAW-Dual [1]; [4],0.26
same,NF-kB SEAP reporter activity,RAW-Dual [1]; [5],0.179
same,NF-kB SEAP reporter activity,RAW-Dual [1]; [6],0.384
C#Cc1cccc(Nc2ncnc3cc(OC)c(NC(=O)N4CC5CCN(C)C5C4)cc23)c1 (stereo not drawn) (library stock concentration (final ~1000-fold dilution): 10 mM),NF-kB SEAP reporter activity,RAW-Dual [3]; agonist: LPS (TLR4) 0.1 ug/mL,3.99
same,NF-kB SEAP reporter activity,RAW-Dual [3]; [4],0.205
same,NF-kB SEAP reporter activity,RAW-Dual [3]; [5],0.732
same,NF-kB SEAP reporter activity,RAW-Dual [3]; [6],0.783
COc1cc2ncnc(Nc3cccc(Cl)c3F)c2cc1OC(=O)N1CCN(C)CC1C (stereo not drawn),NF-kB SEAP reporter activity,RAW-Dual [2]; [7],0.868
same,NF-kB SEAP reporter activity,RAW-Dual [2]; [8],1.05
C#Cc1cccc(Nc2ncnc3cc(OCCOC)c(OCCOC)cc23)c1,NF-kB SEAP reporter activity,RAW-Dual [2]; [7],1.02
same,NF-kB SEAP reporter activity,RAW-Dual [2]; [8],1.88
COc1cc2ncnc(Nc3ccc(O)c(Br)c3)c2cc1OC,NF-kB SEAP reporter activity,RAW-Dual [2]; [7],1.45
same,NF-kB SEAP reporter activity,RAW-Dual [2]; [8],1.78
C#Cc1cccc(Nc2ncnc3cc(OCCOC)c(OCCOC)cc23)c1.Cl,NF-kB SEAP reporter activity,"RAW-Dual [2]; library stock concentration (final ~1000-fold dilution): 2 mM, cytotoxicity flag (confluency mask): not cytotoxic, agonist: Imiquimod (TLR7) […]",0.949
same,NF-kB SEAP reporter activity,"RAW-Dual [2]; library stock concentration (final ~1000-fold dilution): 2 mM, cytotoxicity flag (confluency mask): not cytotoxic, agonist: MPLA (TLR4) […]",1.39
COc1cc2ncnc(Nc3ccc(O)c(Br)c3)c2cc1OC (library stock concentration (final ~1000-fold dilution): 10 mM),NF-kB SEAP reporter activity,RAW-Dual [3]; agonist: LPS (TLR4) 0.1 ug/mL,2.33
same,NF-kB SEAP reporter activity,RAW-Dual [3]; [4],1.17
same,NF-kB SEAP reporter activity,RAW-Dual [3]; [5],0.685
same,NF-kB SEAP reporter activity,RAW-Dual [3]; [6],1.19
COc1cc2ncnc(Nc3cccc(Cl)c3)c2cc1OC (library stock concentration (final ~1000-fold dilution): 10 mM),NF-kB SEAP reporter activity,RAW-Dual [1]; agonist: LPS (TLR4) 0.1 ug/mL,1.59
same,NF-kB SEAP reporter activity,RAW-Dual [1]; [4],0.692
same,NF-kB SEAP reporter activity,RAW-Dual [1]; [5],0.764
same,NF-kB SEAP reporter activity,RAW-Dual [1]; [6],1.02
NS(=O)(=O)OC[C@H]1C[C@@H](Nc2ccnc3cc(-c4cccc(SC(F)(F)F)c4)nn23)[C@H](O)[C@@H]1O,NF-kB SEAP reporter activity,RAW-Dual [2]; [9],0.145
same,NF-kB SEAP reporter activity,RAW-Dual [2]; [10],0.255
NS(=O)(=O)OC[C@H]1C[C@@H](Nc2ccnc3cc(-c4cccc(SC(F)(F)F)c4)nn23)[C@H](O)[C@@H]1O (library stock concentration (final ~1000-fold dilution): 10 mM),NF-kB SEAP reporter activity,RAW-Dual [1]; agonist: LPS (TLR4) 0.1 ug/mL,0.308
same,NF-kB SEAP reporter activity,RAW-Dual [1]; [4],0.19
same,NF-kB SEAP reporter activity,RAW-Dual [1]; [5],0.0814
same,NF-kB SEAP reporter activity,RAW-Dual [1]; [6],0.152
